Screens (PubChem BioAssay)
BAZ2B block = BAZ2B (human) inhibition; Potency, µM (series often up to 114 µM), usual class: inhibitors; AID 504333; AlphaScreen BAZ2B-H3K14Ac peptide displacement; hit rate 4.4% among 360,000; Q9UIF8; note: nearly all actives have a fitted effect of over 60% in size
Target sequence (Q9UIF8 whole entry, looked up): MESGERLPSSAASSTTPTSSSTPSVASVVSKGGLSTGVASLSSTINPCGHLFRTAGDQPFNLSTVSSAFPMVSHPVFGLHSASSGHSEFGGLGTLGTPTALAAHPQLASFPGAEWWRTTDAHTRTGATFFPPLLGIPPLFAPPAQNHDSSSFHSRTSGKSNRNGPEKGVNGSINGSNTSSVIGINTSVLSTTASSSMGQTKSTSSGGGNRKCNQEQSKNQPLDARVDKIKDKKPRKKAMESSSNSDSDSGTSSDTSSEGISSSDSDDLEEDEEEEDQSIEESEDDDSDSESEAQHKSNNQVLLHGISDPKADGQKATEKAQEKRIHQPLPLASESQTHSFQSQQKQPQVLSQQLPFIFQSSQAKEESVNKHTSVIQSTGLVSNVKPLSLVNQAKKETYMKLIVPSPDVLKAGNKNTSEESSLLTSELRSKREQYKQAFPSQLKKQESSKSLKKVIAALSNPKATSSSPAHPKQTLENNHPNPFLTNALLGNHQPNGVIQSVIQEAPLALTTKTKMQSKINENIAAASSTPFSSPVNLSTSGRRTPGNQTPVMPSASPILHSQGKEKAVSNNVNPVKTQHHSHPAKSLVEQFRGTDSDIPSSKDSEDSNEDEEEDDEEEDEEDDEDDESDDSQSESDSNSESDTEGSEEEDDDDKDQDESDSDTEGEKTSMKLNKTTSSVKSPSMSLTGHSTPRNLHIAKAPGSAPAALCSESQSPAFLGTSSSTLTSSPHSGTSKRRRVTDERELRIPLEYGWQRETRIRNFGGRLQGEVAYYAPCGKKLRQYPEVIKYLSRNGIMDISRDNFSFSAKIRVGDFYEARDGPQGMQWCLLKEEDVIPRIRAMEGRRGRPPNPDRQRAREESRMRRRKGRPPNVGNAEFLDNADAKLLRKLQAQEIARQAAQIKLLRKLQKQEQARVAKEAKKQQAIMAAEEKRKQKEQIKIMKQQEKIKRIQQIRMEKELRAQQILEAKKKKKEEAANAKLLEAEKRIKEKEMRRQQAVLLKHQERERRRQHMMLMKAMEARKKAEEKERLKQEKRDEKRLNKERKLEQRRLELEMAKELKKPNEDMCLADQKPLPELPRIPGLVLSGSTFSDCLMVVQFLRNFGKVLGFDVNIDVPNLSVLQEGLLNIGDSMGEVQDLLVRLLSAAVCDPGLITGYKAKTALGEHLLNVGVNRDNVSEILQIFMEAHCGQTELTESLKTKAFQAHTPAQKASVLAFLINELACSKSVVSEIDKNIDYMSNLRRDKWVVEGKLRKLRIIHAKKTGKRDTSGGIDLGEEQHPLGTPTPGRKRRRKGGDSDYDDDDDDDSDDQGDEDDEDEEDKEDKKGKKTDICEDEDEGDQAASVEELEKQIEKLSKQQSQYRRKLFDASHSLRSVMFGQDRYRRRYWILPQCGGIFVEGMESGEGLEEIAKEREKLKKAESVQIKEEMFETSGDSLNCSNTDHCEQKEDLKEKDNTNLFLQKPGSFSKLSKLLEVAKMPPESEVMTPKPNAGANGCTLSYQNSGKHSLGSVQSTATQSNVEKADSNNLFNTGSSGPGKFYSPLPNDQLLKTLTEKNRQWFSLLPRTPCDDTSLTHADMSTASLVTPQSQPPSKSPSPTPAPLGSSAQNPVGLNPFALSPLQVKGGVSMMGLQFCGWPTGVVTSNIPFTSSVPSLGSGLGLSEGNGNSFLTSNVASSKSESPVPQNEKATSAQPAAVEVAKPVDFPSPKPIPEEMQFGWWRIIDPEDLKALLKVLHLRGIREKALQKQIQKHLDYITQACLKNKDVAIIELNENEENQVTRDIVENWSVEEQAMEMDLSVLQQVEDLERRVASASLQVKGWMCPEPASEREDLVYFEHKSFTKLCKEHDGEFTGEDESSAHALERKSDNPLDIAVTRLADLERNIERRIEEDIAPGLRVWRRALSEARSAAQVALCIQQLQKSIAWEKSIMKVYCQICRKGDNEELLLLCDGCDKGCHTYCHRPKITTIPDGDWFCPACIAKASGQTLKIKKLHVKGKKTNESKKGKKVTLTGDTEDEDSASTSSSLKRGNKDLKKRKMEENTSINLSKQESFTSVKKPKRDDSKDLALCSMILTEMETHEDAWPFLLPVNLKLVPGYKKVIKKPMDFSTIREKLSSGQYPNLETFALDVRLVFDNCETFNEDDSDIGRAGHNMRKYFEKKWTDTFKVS
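AlphaScreen displacement of biotin-H3(5-23)K14Ac peptide (50 nM final) from BAZ2B (50 nM final) in PBS pH 7.4, 0.01% Tween-20; complex preformed 30 min RT, then compounds (top 110 uM) 30 min RT, beads 20 min dark.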
G9a block = inhibitors of human histone lysine methyltransferase G9a | Q96KQ7 | G9a H3K9 monomethylation, AlphaScreen, 2 h | Potency, µM (titrated, usually from 102 µM), actives largely listed as inhibitors | hit rate 8.8% among 350,000 | AID 504332; note: nearly all actives have a fitted effect of over 75% in size
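Methyltransferase reactions run at room temperature for 2 h (20 nM enzyme, 500 nM biotin-H3K9 peptide, 20 uM SAM) after a 15 min compound preincubation; product detected by AlphaScreen beads and anti-H3K9me1 antibody.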
Sfp PPTase inh = inhibitors of Bacillus subtilis Sfp phosphopantetheinyl transferase | Q9F4F7 | Biochemical Sfp PPTase activity, qHTS | Potency, µM, actives largely listed as inhibitors | hit rate 3.5% among 310,000 | AID 1490;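 note: the enzyme is Sfp with the accession as filed and its product quenches rhodamine fluorescence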
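Buffer: 50 mM Hepes-Na pH 7.6, 10 mM MgCl2, 0.01% Nonidet P-40, 0.01% BSA. Enzyme 15 nM, pre-exposed to compound 15 min; substrates then added and fluorescence change tracked over 30 min.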
HP1b chromo inh = blocks HP1-beta chromodomain binding to methylated histone tails; P83916; AlphaScreen HP1-beta / biotin-H3K9me3 peptide binding; Potency, µM (highest dose often 114 µM), actives largely listed as inhibitors; hit rate 0.56% among 390,000; AID 540317; note: nearly all actives have a fitted effect of over 70% in size
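HP1-beta protein (50 nM final) preincubated 30 min at room temperature with biotinylated H3(1-18)K9me3 peptide (50 nM) in PBS pH 7.4, 0.01% Tween-20, then compound added for 30 min. AlphaScreen streptavidin donor/nickel chelate acceptor beads (10 ug/mL final), 30 min dark, luminescence read.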
JMJD2A Tudor inh = blocks the human JMJD2A Tudor domain; AlphaScreen JMJD2A-Tudor / H3K4me3 peptide binding; Potency, µM (doses to about 114 µM), hits mostly inhibitors; hit rate 4.4% among 390,000; note: nearly all actives have a fitted effect of over 50% in size
Numbers stand for hits; . = inactive; ? = inconclusive; / = no result shown; ! = a repeat was not active; [ ] = remark or other dose. Sampled rows, rich in hits. Any-hit rate of the full collection: about 12%. Calls come from the whole dose curve; as a rule, active = well fitted curve in the direction sought with a large enough effect; inconclusive = small, poorly fitted or top-dose-only effect, or another doubt; inactive = no such curve, though single readings can be large; an effect the other way counts as inactive or inconclusive.

SMILES | BAZ2B block | G9a block | Sfp PPTase inh | HP1b chromo inh | JMJD2A Tudor inh
CCOc1ccc(NC(=O)C(C)N2C(=O)c3ccccc3S2(=O)=O)cc1 (stereo not given) | . | . | / | . | .
Cc1ccc(/C=C2/C(=N)N3N=C(CC(=O)N4CCCC4)SC3=NC2=O)o1 | . | 31.6µM | . | . | .
NNC(=O)CN1CCCc2ccccc21 | . | . | . | . | .[11.4 µM]
COc1ccccc1Nc1nc(-c2sc(N)nc2C)cs1 | ? | 13µM | 50µM | ? | ?
CCOc1ccc2cc(S(=O)(=O)N3CCOCC3)ccc2c1 | . | 4.5µM | . | . | .
CCCCN(C)C(=O)Cc1c(OC)ccc2cc(Br)ccc12 | . | 32µM | . | ? | 25µM
CN(CCOc1ccccc1)C(=O)c1ccc(OC2CCN(C(=O)C3CC3)CC2)cc1 | . | / | . | . | .
Cc1ccc(NC(=S)N(CCCN2CCCC(C)C2)Cc2ccco2)cc1C (stereo not given) | . | ? | . | . | ?
O=C(NCC1CCCO1)c1nn2c(C(F)(F)F)cc(-c3ccc(Br)o3)nc2c1Br (stereo not given) | . | 50µM | 50µM | . | .
O=C(CCN1CCC(c2ccccc2)C1)c1cccs1 (stereo not given) | . | ? | . | . | .
Cc1nc2[nH]c(=O)n(O)c(=O)c2s1 | / | / | / | . | 7.9µM
COc1ccc(-n2nc3c(N4CCC(C(=O)NCCc5ccco5)CC4)nnc(C)c3c2C)cc1 | . | . | . | . | 50µM
CCCCN(C(=O)C1CC(=O)N(c2ccc3c(c2)OCCO3)C1)c1c(N)n(CCC)c(=O)[nH]c1=O (stereo not given) | / | / | / | . | .
FC(F)(F)c1ccccc1NC(=S)NC1CCN(Cc2ccccc2)CC1 | . | / | . | . | .
CCOc1ccc(CCNC(=O)c2nn(-c3ccc(OC)c(Cl)c3)c(=O)c3c2c2ccccc2n3C)cc1OCC | / | . | / | . | .
CC12CCC=CC1C(c1cccc([N+](=O)[O-])c1)N(Cc1ccccc1)C2=O (stereo not given) | / | / | . | . | ?
Cc1nc(SCC(=O)O)c2oc3ccccc3c2n1 | . | 56µM | . | . | .
CCN1C(=O)N[C@@H](c2cccc(F)c2)C(C(C)=O)=C1C | / | / | . | . | .
CCCCC(CC)CN1C(=O)/C(=C/c2ccncc2)SC1=S (stereo not given) | ? | / | . | ? | 28µM
CCN(CC)C(=O)CSc1nc(-c2ccc(C)cc2)nc2c1COC(C)(C)C2 | . | . | . | . | .
COc1cc(C2C3=C(COC3=O)Oc3cc4c(cc32)OCO4)cc(OC)c1OC (stereo not given) | / | / | / | . | .
Cc1ccc(C)c(NC(=O)CCC(=O)NNC(=S)Nc2ccccc2)c1 | . | 50µM | . | . | .
CNCc1ccccc1Sc1cccc(O)c1 | . | . | . | . | .
Cc1nc2ncccn2c1-c1csc(NCc2ccco2)n1 | ? | ? | 8.9µM | . | .
COc1cc(C2C(C(C)=O)=C(O)C(=O)N2CCN2CCOCC2)ccc1O (stereo not given) | . | 50µM | . | . | .
SMILES | BAZ2B block | G9a block | Sfp PPTase inh | HP1b chromo inh | JMJD2A Tudor inh
CCc1ccc2c(CN3CCc4cc(OC)c(OC)cc4C3)cc(=O)oc2c1 | . | 8.9µM | . | . | .
O=C(Nc1ccc(Br)cc1)c1cccc(-n2cnnn2)c1 | . | . | . | . | .
O=C1CC(c2ccccc2)CC(=O)C1CS(=O)(=O)c1ccccc1 (stereo not given) | . | 3.16µM | . | . | .
CSc1ccc(C2c3[nH]c4ccccc4c3CCN2C(=O)c2ccnn2C)cc1 (stereo not given) | ? | 40µM | . | . | ?
O=C1c2ccccc2NC(c2ccc(-c3cccs3)o2)N1O (stereo not given) | ? | .[0.501 µM] | / | . | .
Oc1ccc(Nc2nc(N3CCCC3)c3ccccc3n2)cc1 | ? | 40µM | . | . | 56µM
CSc1ncccc1C(=O)Nc1ccc(OC(F)(F)F)cc1 | . | . | . | . | 11µM
O=C(CCC(=O)c1cccs1)OCC(=O)c1ccccc1 | / | / | / | . | .
Cc1ccc(S(=O)(=O)NCCc2nnc3ccc(SCc4cccc(F)c4)nn23)cc1 | . | . | / | . | .
Cc1cccc2cc(C(c3nnnn3CC3CCCO3)N3CCCc4ccccc43)c(=O)[nH]c12 (stereo not given) | / | ? | . | . | .
